Among all 310,000 compounds or so, about 2,200 (0.71%) showed an effect of 50% or more. Effects have a minus sign here. The list comes from a sample in which strong results are over-represented; it also holds similar structures and randomly drawn compounds.

For this assay, the target named is human ether-à-go-go-related gene (hERG) potassium channel (human, UniProt Q12809). Description: primary screen, population patch clamp on CHO cells stably expressing hERG; higher = less effect of the substance.
Sequence of human ether-à-go-go-related gene (hERG) potassium channel (Q12809 whole entry, looked up): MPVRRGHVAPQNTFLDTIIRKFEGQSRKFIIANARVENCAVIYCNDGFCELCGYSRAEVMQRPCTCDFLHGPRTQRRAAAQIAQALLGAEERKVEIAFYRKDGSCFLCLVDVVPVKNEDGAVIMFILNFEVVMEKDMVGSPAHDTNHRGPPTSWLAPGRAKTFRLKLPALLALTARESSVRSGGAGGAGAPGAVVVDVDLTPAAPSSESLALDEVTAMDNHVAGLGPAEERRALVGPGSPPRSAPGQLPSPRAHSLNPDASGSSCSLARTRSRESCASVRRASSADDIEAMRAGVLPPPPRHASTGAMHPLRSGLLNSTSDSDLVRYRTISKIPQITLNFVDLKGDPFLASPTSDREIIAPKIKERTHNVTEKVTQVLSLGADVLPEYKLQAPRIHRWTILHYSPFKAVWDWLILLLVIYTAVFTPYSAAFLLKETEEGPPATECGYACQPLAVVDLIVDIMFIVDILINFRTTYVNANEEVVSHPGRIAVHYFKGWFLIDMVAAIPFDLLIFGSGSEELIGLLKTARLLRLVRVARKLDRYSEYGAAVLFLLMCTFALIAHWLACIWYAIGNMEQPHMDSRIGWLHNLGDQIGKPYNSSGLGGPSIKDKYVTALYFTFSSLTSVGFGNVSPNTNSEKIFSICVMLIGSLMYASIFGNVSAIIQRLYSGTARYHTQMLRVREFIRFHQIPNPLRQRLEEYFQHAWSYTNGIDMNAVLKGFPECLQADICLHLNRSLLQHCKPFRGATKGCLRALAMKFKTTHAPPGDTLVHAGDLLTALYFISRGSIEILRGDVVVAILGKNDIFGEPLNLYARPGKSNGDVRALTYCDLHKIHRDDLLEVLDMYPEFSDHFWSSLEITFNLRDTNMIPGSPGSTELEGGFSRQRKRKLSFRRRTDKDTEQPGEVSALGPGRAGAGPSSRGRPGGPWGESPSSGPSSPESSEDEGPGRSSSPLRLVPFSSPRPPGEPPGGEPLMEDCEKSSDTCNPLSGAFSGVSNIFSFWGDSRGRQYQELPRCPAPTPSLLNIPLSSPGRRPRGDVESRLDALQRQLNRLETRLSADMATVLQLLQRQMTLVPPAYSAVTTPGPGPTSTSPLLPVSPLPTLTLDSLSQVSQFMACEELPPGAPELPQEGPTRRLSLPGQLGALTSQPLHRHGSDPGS
In the case of `O=C(Nc1ccc(N2CCN(C(=O)c3cccs3)CC2)cc1)c1ccc([N+](=O)[O-])o1`, the “hERG current change (%, negative = inhibition) at 1uM” value is listed as -15.8%.
Take `COc1cccc(N2CCN(CC(=O)Nc3ccc(SC(F)F)cc3)CC2)c1`: the “hERG current change (%, negative = inhibition) at 1uM” value was determined as -27.7%.
With `Nc1nc(N2CCCCC2)nc(N(c2ccccc2)c2ccccc2)n1`, the “hERG current change (%, negative = inhibition) at 1uM” value is 15.2%.
Turning to `Cc1cccn2c(=O)c3cc(S(=O)(=O)c4ccc(Br)cc4)c(=N)n(C4CCCC4)c3nc12`, the “hERG current change (%, negative = inhibition) at 1uM” value was 14.5%.
The figure for `COc1ccc(CC2(CO)CCN(Cc3ccc4nsnc4c3)CC2)cc1` is -4.45%.
For `Cc1ccc(S(=O)(=O)NCCC(=O)NC(C)CCc2ccccc2)cc1` (stereo not drawn), the “hERG current change (%, negative = inhibition) at 1uM” value is recorded as -10.7%.
On to `CCc1ccc(NC(=O)C(=O)NCCN2CCN(Cc3ccc([N+](=O)[O-])cc3)CC2)cc1`, for which the “hERG current change (%, negative = inhibition) at 1uM” value is given as -67.4%.
As for `CCOC(=O)N1CCN(C(=O)CSc2ccc3nnc(-c4ccccn4)n3n2)CC1`, the “hERG current change (%, negative = inhibition) at 1uM” value is 2.22%.
Regarding `Cc1nn2cc(-c3ccc(Cl)cc3)cnc2c1Cl`, the “hERG current change (%, negative = inhibition) at 1uM” value is listed as 13.1%.
Consider `CC(C)OC(=O)/C(=C\c1ccccc1)NC(=O)c1ccccc1`, for which the “hERG current change (%, negative = inhibition) at 1uM” value is recorded as 9.47%.
Turning to `CCN(CC)CCOC(=O)CCc1cccc2ccccc12.O=C(O)C(=O)O`, the “hERG current change (%, negative = inhibition) at 1uM” value is listed as -3.77%.
In the case of `NC(=O)c1ccc(NC(=O)c2cccc(Oc3ccccc3)c2)cc1`, the “hERG current change (%, negative = inhibition) at 1uM” value worked out at 12.5%.
On to `Cn1c(CSCc2ccccc2)nnc1SCC(=O)Nc1nccs1`, for which the “hERG current change (%, negative = inhibition) at 1uM” value is given as -17.6%.
On to `CN(C)C1(CNC(=O)Nc2ccc(Cl)c(Cl)c2)CCCCC1`, for which the “hERG current change (%, negative = inhibition) at 1uM” value was found to be 3.77%.
Regarding `Cc1cc(=O)n2nc(N3CCCC3C(=O)Nc3cccc(Cl)c3C)sc2n1` (stereo not drawn), the “hERG current change (%, negative = inhibition) at 1uM” value was determined as 12.5%.
Take `CCCn1c(=O)c(C(=O)c2ccccc2)nc2ccccc21`: the “hERG current change (%, negative = inhibition) at 1uM” value is on record as -0.484%.
On to `CN1CCN(c2ccccc2NC(=O)Cc2ccc(Cl)cc2)CC1`, for which the “hERG current change (%, negative = inhibition) at 1uM” value was -59.4%.
For `Cc1ccc(S(=O)(=O)NCC(c2cccnc2)N2CCN(Cc3ccccc3)CC2)cc1` (stereo not drawn), the “hERG current change (%, negative = inhibition) at 1uM” value was -39.6%.
`COc1cccc(NC(=O)CN2CCN(CC(=O)Nc3ccc(F)cc3)CC2)c1`: the “hERG current change (%, negative = inhibition) at 1uM” value is given as -90.6%.
In the case of `O=C(NC1CCN(CC(=O)N(c2ccccc2)c2ccccc2)CC1)c1ccc([N+](=O)[O-])cc1` it was -78.6%; in that of `Cc1ccc(Cn2c(=N)c(C#N)cc3c(=O)n4cccc(C)c4nc32)cc1`, -2.14%.
Regarding `CC(C)C(c1nnnn1Cc1ccccc1)N(CCCO)Cc1cc2cc3c(cc2[nH]c1=O)OCO3` (stereo not drawn), the “hERG current change (%, negative = inhibition) at 1uM” value came out at 10.4%.
Regarding `O=C(Cc1c(F)cccc1Cl)OCN1C(=O)c2ccccc2C1=O`, the “hERG current change (%, negative = inhibition) at 1uM” value was found to be 17.4%.
Turning to `CC(C)C(=O)Nc1ccc(NC(=O)c2ccccn2)cn1`, the “hERG current change (%, negative = inhibition) at 1uM” value was 12.6%.
The figure for `Cc1ccc(S(=O)(=O)N(CC(=O)NCc2cccnc2)c2ccc(F)cc2)cc1` is -38.1%; for `COc1cccc(OCC(O)CN2CCN(c3ccc(Cl)cc3)CC2)c1` (stereo not drawn) it is -14.1%; for `CCOC(=O)c1c(NC(=S)Nc2ccccc2)sc2c1CCN(C)C2` it is -62.8%.
The figure for `O=C(Nc1ccnn1C1CCN(Cc2ccc(CO)o2)CC1)c1ccccc1Cl` is 6.94%.
In the case of `COC(=O)c1[nH]c2cccc(OC)c2c1NC(=O)CCN1CC(C)CC(C)C1` (stereo not drawn), the “hERG current change (%, negative = inhibition) at 1uM” value is -4.14%.
Take `CCCCC(=O)Nc1cccc(NC(=O)c2cccnc2Cl)c1`: the “hERG current change (%, negative = inhibition) at 1uM” value is given as 6.85%.
As for `O=[N+]([O-])c1cc2c(cc1CN1CCN(c3ccc(F)cc3)CC1)OCO2`, the “hERG current change (%, negative = inhibition) at 1uM” value is 7.89%.
As for `CCOC(=O)Cc1[nH]nc2c1C(c1cc(OC)ccc1OC)C(C#N)=C(N)O2` (stereo not drawn), the “hERG current change (%, negative = inhibition) at 1uM” value is reported as 14.9%.
As for `COC(=O)c1[nH]c2ccc(Br)cc2c1NC(=O)C(C)N1CCN(C2CCCCC2)CC1` (stereo not drawn), the “hERG current change (%, negative = inhibition) at 1uM” value is recorded as -82.6%.
In the case of `O=C(Cn1ccc([N+](=O)[O-])n1)N1CCCCCC1` it was 13.1%.
`CCOc1ccc2nc(N3CCC(C(=O)N4CCN(C(=O)c5ccco5)CC4)CC3)sc2c1`: the “hERG current change (%, negative = inhibition) at 1uM” value is on record as -89.3%.
On to `CNC(=S)Nc1ccc(C(N)=O)cc1`, for which the “hERG current change (%, negative = inhibition) at 1uM” value was 10.2%.
`CCOC(=O)CSc1nnc(CSc2nc3ccccc3s2)n1C`: the “hERG current change (%, negative = inhibition) at 1uM” value turned out to be 6.96%.
Consider `CCOC(=O)CSc1nc2ccccc2c(=O)n1CC1COc2ccccc2O1` (stereo not drawn), for which the “hERG current change (%, negative = inhibition) at 1uM” value is recorded as 6.59%.
For `CC(=O)c1ccc(NC(=O)Cc2ccsc2)cc1`, the “hERG current change (%, negative = inhibition) at 1uM” value is given as 14.1%.
Turning to `N#C/C(=C1\CCCN1)c1ccc2ccccc2n1`, the “hERG current change (%, negative = inhibition) at 1uM” value was found to be 8.93%.
The figure for `COc1ccc(-c2csc(N(CCCN(C)C)C(=O)c3ccccc3Cl)n2)cc1.Cl` is -12.5%; for `COc1ccc(-n2c(C)c3c(OC)cccc(=O)c3c2C)cc1` it is 0.316%; for `CN(C)c1ccc(C(=O)Nc2ccc(O)c3c(=O)cc(-c4ccccc4Cl)oc23)cc1` it is 2.71%.
On to `O=C(Nc1cccc(F)c1)N1CCC(n2c(=O)[nH]c3ccccc32)CC1`, for which the “hERG current change (%, negative = inhibition) at 1uM” value came to 2.25%.
In the case of `Cc1cc(C)c2nc(N3CCC(C(=O)NCc4cccnc4)CC3)sc2c1` it was -50.6%.
In the case of `O=Cc1ccc(-c2ccc(C(=O)O)cc2)o1`, the “hERG current change (%, negative = inhibition) at 1uM” value is on record as -2.38%.
With `Fc1ccc(CNCCc2ccc3c(c2)OCO3)cc1`, the “hERG current change (%, negative = inhibition) at 1uM” value is listed as 13.8%.
In the case of `CCCN(CC(=O)Nc1ccccc1C)C(=O)C1CCN(c2ncnc3sc(C)c(C)c23)CC1`, the “hERG current change (%, negative = inhibition) at 1uM” value was -56.5%.
In the case of `Cc1cc(C)nc(NS(=O)(=O)c2ccc(Br)cc2)n1` it was 21.2%; in that of `COCCNCCOc1ccc(C(C)(C)c2ccccc2)cc1.O=C(O)C(=O)O`, -2.39%; in that of `O=C(COC(=O)c1nc(Cl)c(Cl)c(Cl)c1Cl)NCc1ccccc1`, 3.59%.
For `Cl.Clc1ccc(-c2ccc(CNCc3ccccn3)o2)cc1`, the “hERG current change (%, negative = inhibition) at 1uM” value came to -5.94%.
`CCCOC(=O)CCCN1C(=O)/C(=C2\SC(=S)N(CCCC(=O)OCCC)C2=O)SC1=S`: the “hERG current change (%, negative = inhibition) at 1uM” value is 16%.
The figure for `O=C(OCc1nnc(-c2ccccc2)o1)c1cn(-c2ccccc2)nc1-c1ccccc1` is -1.95%; for `N/C(Cc1ccccc1Sc1ccccc1)=N\O.O=C(O)/C=C\C(=O)O` it is 4.44%; for `O=C(CN1CCC(O)(c2ccc(F)cc2)CC1)NCc1ccc(F)cc1` it is -0.396%.
For `CCN1CCN(C(=O)c2cc3c(=O)n(C)c4ccccc4c3n2C)CC1`, the “hERG current change (%, negative = inhibition) at 1uM” value came to 8.54%.
For the compound `CCOC(=O)C(C)n1cnc2c1c(=O)[nH]c(=O)n2C` (stereo not drawn), the “hERG current change (%, negative = inhibition) at 1uM” value was determined as 8.76%.
For `COCCn1c(=N)c(S(=O)(=O)c2ccc(Br)cc2)cc2c(=O)n3ccccc3nc21`, the “hERG current change (%, negative = inhibition) at 1uM” value was found to be 9.15%.
`CC[n+]1c(/C=C/Nc2ccccc2)oc2ccccc21.[I-]`: the “hERG current change (%, negative = inhibition) at 1uM” value is reported as -64.9%.
As for `CCN(CC)CCCNC(=O)c1sc2nc(-c3ccc(F)cc3)cn2c1C`, the “hERG current change (%, negative = inhibition) at 1uM” value was -55.5%.
For `COc1cccc(NC(=O)c2cc(-c3cccnc3)nc3c(Cl)cccc23)c1`, the “hERG current change (%, negative = inhibition) at 1uM” value stood at 7.59%.
`O=c1[nH]c2ccccc2nc1-c1c[nH]c2ccccc12`: the “hERG current change (%, negative = inhibition) at 1uM” value is 17.9%.
Take `CCOc1ccc(NC(=O)CN(C)C(=O)CSCc2ccc(C)cc2)cc1OCC`: the “hERG current change (%, negative = inhibition) at 1uM” value was -1.27%.
On to `CCN(Cc1nc2ccccc2c(=O)[nH]1)Cc1cc(=O)oc2cc(C)c(C)cc12`, for which the “hERG current change (%, negative = inhibition) at 1uM” value worked out at -25.2%.
For the compound `CCCCCC(O)(CCN1CCCCC1)c1ccc(OCC)cc1.Cl` (stereo not drawn), the “hERG current change (%, negative = inhibition) at 1uM” value is -82%.
As for `CCCCCc1cc(=O)oc2c(C(CCN3CCCCC3)c3cc(OC)c(OC)c(OC)c3)c(OC)cc(OC)c12` (stereo not drawn), the “hERG current change (%, negative = inhibition) at 1uM” value worked out at -10.6%.
For the compound `COc1ccc(-c2cc(C)no2)cc1S(=O)(=O)Nc1cccc(C)c1`, the “hERG current change (%, negative = inhibition) at 1uM” value is on record as 15.5%.
`Cc1cccc(N2CCN(C(=O)c3cc(S(=O)(=O)N(C)C)ccc3N3CCCC3)CC2)c1C`: the “hERG current change (%, negative = inhibition) at 1uM” value turned out to be 5.76%.
For `CCOc1cc(N2CCOCC2)c(OCC)cc1NCC(=O)N1CCN(Cc2ccccc2)CC1.Cl`, the “hERG current change (%, negative = inhibition) at 1uM” value is given as 9.92%.
Turning to `Cc1nc(C)c(C(=O)Nc2nc3c(C)cccc3s2)o1`, the “hERG current change (%, negative = inhibition) at 1uM” value is listed as -4.12%.
Regarding `Cc1ccc(S(=O)(=O)Nc2cccc(C(=O)NCC3(N4CCCCC4)CCCCC3)c2)cc1F`, the “hERG current change (%, negative = inhibition) at 1uM” value is recorded as -76.4%.
The figure for `Cc1ccc(S(=O)(=O)NCCC(=O)NNC(=O)c2ccccc2O)cc1C` is -9.68%; for `CCOC(=O)C1(Cc2cccc(OC)c2)CCN(Cc2cccn2-c2ccccn2)CC1` it is -79.4%.
In the case of `CCC(=O)NC(=S)NNC(=O)c1ccc([N+](=O)[O-])cc1` it was 8.99%; in that of `O=C(Nc1ccc2c(c1)C(=O)OC2)c1ccc(Cl)cc1Cl`, 3.09%; in that of `COc1cccc(C2=NOC(C(=O)Nc3ccc4c(c3)OCO4)C2)c1` (stereo not drawn), 12.7%.
`CCCCN(CC)CCCNC(=O)c1cn(C)c2ccc(S(=O)(=O)N(C)C3CCCCC3)cc2c1=O`: the “hERG current change (%, negative = inhibition) at 1uM” value is on record as -66.6%.
In the case of `CCC(CC)C(=O)c1c[nH]c(C(=O)NCc2ccncc2)c1`, the “hERG current change (%, negative = inhibition) at 1uM” value is given as 10%.
The figure for `COc1ccc(C(=O)NCCc2cccc(Cl)c2)cc1OC1CCN(C(C)=O)CC1` is -6.31%; for `Cc1cc(C)n2c(SC(C)C(=O)NC3(C#N)CCCCC3)nnc2n1` (stereo not drawn) it is 11.7%.

The values are drawn from paper PMC4336329 (PLoS ONE, 2015).
